The results in this text go back to PMC12136788.

Positions count from the first letter of the chain named. The full ranking holds about 24,000 sequences; the median of “enrichment r” is about 0.99, and the highest 2% start at about 3.7. The list is a sample of the results.

To fix the notation:
B1: chr1:220276048:220276049:+_ENSG00000067704_ENST00000302637|hu_hu|hu_hu_hu_mus_True|8_78 (ssRNA)
RNA: GGGAGUUCUACAGUCCGACGAUCGCAAAUUGCCUGGUUGGCGGGAAUUGUCCAAGGUUGUGUGGUCCAAACUAAAACGCUAACAGGGGAUGAGGCAUCUGUAAGAGACUCCAACUUCGGAGGAGGUUUUAAGAGAGGGAAUCUCAACAGAGGAUUGAGCAUCA
B2: chr9:62645482:62645483:-_ENSMUSG00000032244_ENSMUST00000034775|mus_hu|FALSE|FALSE (ssRNA)
RNA: GGGAGUUCUACAGUCCGACGAUCUACUGUGGUAUGGUUCACGUUGGCUCCAUGGCUGACUAGAAGUUUAACAACUUCAAAAUGUCCUGCUCCAGCUGCACACCAAAGAGCAGUGGCACCAUCAAUGACAUACCCGUCGAAGCGCAACAGAGGAUUGAGCAUCA
B3: chr2:232319755:232319756:-_ENSG00000115053_ENST00000322723|hu_hu|motif|central (ssRNA)
RNA: GGGAGUUCUACAGUCCGACGAUCAAAAGUUUAUAUGAAUAUCCAGUCAAAACCAACACGGUAUUGCCCUUGAAAUGUUAACGGGACGGAUUUCCAAGGAGACCACAGGACUGUAUACUGUCUUGGAAUGUCCUCAGAAGGCUCCAACAGAGGAUUGAGCAUCA
B4: 69235085_69235205_3312_3pUTR_ENSG00000135679_ENST00000462284|human|control|control (ssRNA)
RNA: GGGAGUUCUACAGUCCGACGAUCGGCUGGAGAAUAAGUACAUUUUUACAGCCGGGUGUGGUGGCUAACGCCUGUAAUCCUACUUAGCACUUUGCGAGGCCAAGACAGGAGGAUCUCUUGAGCCCAGGAGUUCGAGACCAGCCUCAACAGAGGAUUGAGCAUCA
B5: chr11:79222206:79222207:+_ENSMUSG00000020716_ENSMUST00000071325|mus_hu|FALSE|FALSE (ssRNA)
RNA: GGGAGUUCUACAGUCCGACGAUCUUUUGUAAAUUCAUCUGGAUAAUUUUCUACCCAGUUCCAAAAUGCCUUUUCCAGGCUAUUUAUAACUGCUAACUGCGCAACCUUCUUUAGGGCUUUAAAUUUAAAUGCUGUUUCCUUCAGCAACAGAGGAUUGAGCAUCA
B6: 62954625_62958383_5419_CDS_ENSG00000116641_ENST00000251157|human|control|control (ssRNA)
RNA: GGGAGUUCUACAGUCCGACGAUCUGCUUCUUGAAGUUUACCAUGAAUUGUGGAUAGUUUCUUUGCAUCCCGAUUAGCUUCAUGAAUAGGAAUAAGUACUUUGUAAACUUCAUUAACUGCUUCAUACAUGCCAGCCAUAGAGAACAACAGAGGAUUGAGCAUCA
B7: chr9:53391639:53391640:-_ENSMUSG00000032047_ENSMUST00000034547|mus_hu|motif|central (ssRNA)
RNA: GGGAGUUCUACAGUCCGACGAUCCACUUUUUGGGGAUCAAUCUCCAACAUUUUAAUGUUUGCUAGUACAACCAGACGGAAGGCUUCAUUUACUUCCCACAUUGCAAUAUCUUCUUUUUUCAAUCCCACAUCUUUAAGAACCAUCAACAGAGGAUUGAGCAUCA
B8: chr4:76721835:76721836:+_ENSG00000138768_ENST00000264904|hu_mus|hu_hu_hu_mus_True|48_48 (ssRNA)
RNA: GGGAGUUCUACAGUCCGACGAUCGUUUGGCUGGGGUUUCUGAGACGCUCUGGAAUAUAACUCAUGUUUGCUAAUAAAUCCUAGUUUUCUAUGAAAUUUCUCUUUGCCAAUCCUCUUCUCUAUUAGUUGCUUUAGUUUCUCUUUCAACAGAGGAUUGAGCAUCA
B9: chr9:66219764:66219765:+_ENSMUSG00000038664_ENSMUST00000042824|mus_mus|motif|central (ssRNA)
RNA: GGGAGUUCUACAGUCCGACGAUCUUCAAAAUCAGGCAACUGUGGUCCUUUGAGGCAUAAAACCUGUUGAGGCAAAGGUACGGCUUCCUUAUUGCUGAUCAGUUUAGAAUACAAAACGGUAACUCCCUCUCUUGUAGCAAUAGACAACAGAGGAUUGAGCAUCA
B10: chr7:44244176:44244177:+_ENSG00000106636_ENST00000223369|hu_mus|hu_hu_hu_mus_False|38_108 (ssRNA)
RNA: GGGAGUUCUACAGUCCGACGAUCACUAUCAUUCCGGACGUAGACAUGGCAAAGAUACUCUUGUUCUUUGACAGAAGCUCUGCUGCCUUUCCCCGAGCGCUCCACAAUCAGUUGACUUGUAAAGGUCAUGAAUUCCUGCACACUCAACAGAGGAUUGAGCAUCA
B11: 109692034_109692919_6190_CDS_ENSG00000148143_ENST00000277225|human|control|control (ssRNA)
RNA: GGGAGUUCUACAGUCCGACGAUCGAGGUGAUUGCAGAUGGCUCGGAGCGUUGGGUGCACUUCCACACAGAAUUUACAUUUGUAGCCCACCACUUUCCUCUCCUUGAUCUUUGGCACCUCUUCUAAGUGACCAAAAGGCCUCUCCAACAGAGGAUUGAGCAUCA
B12: chr1:220276048:220276049:+_ENSG00000067704_ENST00000302637|hu_hu|hu_hu_hu_mus_True|38_88 (ssRNA)
RNA: B1 RNA with U48C, U57C, U60G, G100A, U127C, U129C, A131G, A135G
B13: chr1:115282363:115282364:-_ENSG00000009307_ENST00000339438|perfect_dup|motif|central (ssRNA)
RNA: GGGAGUUCUACAGUCCGACGAUCAUCAUCUCCUACUUUUAAGUCUUGCAGGUUGCCAUUAUACUGUGAACAGUGGAAGAAAAGUCGGGCUUGACGUUCUGAACACUGAAUAAAUCCGUAAGAGGUUAACAGUUUUUCAAUAACCAACAGAGGAUUGAGCAUCA
B14: chr18:35748043:35748044:+_ENSMUSG00000037236_ENSMUST00000166793|perfect_dup|FALSE|FALSE (ssRNA)
RNA: GGGAGUUCUACAGUCCGACGAUCUGUAUAAAAGAGUGAACACAGCUUACAGUAAAACCCUGUUUUAGGUAUCACAUAGUCUAUACCAACAGGAACAUUAGGCUGAUAUGGUCCGAUUCUAUACUCAUCGGGAAUUGUAUAAUCCAACAGAGGAUUGAGCAUCA
B15: chr2:179515052:179515053:+_ENSMUSG00000000305_ENSMUST00000000314|mus_hu|mus_mus_mus_hu_False|28_58 (ssRNA)
RNA: GGGAGUUCUACAGUCCGACGAUCGCUGUCCCAUGCAGUCACCGUGAACGCCACCUGCUCGGAGGGGACCUGCAGCUCCCUAGUGGCGAAGACUGUCCCAUCUGCCCCGACUUUGAAGUCCAUGCUGUUGGUCUCAUAUUGUGUCAACAGAGGAUUGAGCAUCA
B16: chr7:135612270:135612271:-_ENSG00000105887_ENST00000393085|hu_mus|hu_hu_hu_mus_False|8_8 (ssRNA)
RNA: GGGAGUUCUACAGUCCGACGAUCGUUUUUUUCUGAGAUGUUAAAUAGUACUUCAGUGGAAAACAAAACUUAACCUUUUAUUAAUGCGUGUUGUACCAAAAGCAGACAUUUUAGCUUCAUUUAUUCACUCAAAAUAUCAUUAAGCAACAGAGGAUUGAGCAUCA
B17: chr18:56819859:56819860:+_ENSG00000166562_ENST00000588875|hu_mus|hu_hu_hu_mus_True|88_88 (ssRNA)
RNA: GGGAGUUCUACAGUCCGACGAUCAACCUUGAUUACUCUGUGAACUAUUGGAAUGUCUCUUCCUUCAACCUUAAAAACAACUAUUUCACCAGCUCUGAUGGGGUCCUCCCGGAAAUUCGUGAGGAACAGCAGAUCUCCUCUGUGCAACAGAGGAUUGAGCAUCA
B18: chr5:145543945:145543946:-_ENSG00000133706_ENST00000545646|hu_hu|hu_hu_hu_mus_True|38_58 (ssRNA)
RNA: GGGAGUUCUACAGUCCGACGAUCCUGAACGGCCAGUGGUGGGAAAUAAUCAAGCCAGUGCUCUGCUUCAGAAAACUUUACUAUCUCGUCAUCAGAGAGGCCAAGGGAUUUCAUAAUGUCCCACUGGUACUUAGAAGAUCCUGCCAACAGAGGAUUGAGCAUCA
B19: chr12:73313434:73313435:-_ENSMUSG00000021087_ENSMUST00000021497|mus_mus|motif|central (ssRNA)
RNA: GGGAGUUCUACAGUCCGACGAUCCAUAUAUCCUAAGAGUACAGGAAGAGCCUCAAAACACCUGUCUCAAAGUUUGCCUCGGAGAUUAUGGUACCAGGAAAGGGAAACAAUCAAUUUGCAGUAACGAGGAAGGAGAGAGCUGUUCAACAGAGGAUUGAGCAUCA
B20: 87970796_87970916_7552_CDS_ENSG00000188994_ENST00000369577|human|control|control (ssRNA)
RNA: GGGAGUUCUACAGUCCGACGAUCUUCUGACUGGCAGAGGUUAUCUUCCUGAAAAUCAUUACUUACAUUUGAAGAAGUAUUAGCUUGGGUCUCUACACUUGUGCUAUCUUCAUUUAUUAAUUUUGUAAUAAACAAUUCUGUUAGCAACAGAGGAUUGAGCAUCA
B21: chr15:93570553:93570554:+_ENSG00000173575_ENST00000394196|hu_hu|motif|central (ssRNA)
RNA: GGGAGUUCUACAGUCCGACGAUCUCUAAGGCCAUAGUGUAUCAUGUCAACCCUUGUUCACGUGCAGGUUUUAGGUGAUGCGGACUCCCUCUUUCUCAACCUGUUAUUUCUACCAACAAUGAAAUCUUUCAAAGCCAGACUCCACAACAGAGGAUUGAGCAUCA
B22: 135292008_135298915_3170_CDS_ENSG00000155561_ENST00000285968|human|control|control (ssRNA)
RNA: GGGAGUUCUACAGUCCGACGAUCAUAUAUGACCUGGUAACAUAGCUCAGCCAGCUGAGGAGAUUCUCGCACCGCCACUGGGCCUGUUCUCCCUUCCGUUCCUUUCUCCAAGAUGUUUAGAAUGGCGUGAAGGCAUGUCCGAGGCAACAGAGGAUUGAGCAUCA

The assay has as its target T1, UNK ZnF1-3 (human, UniProt Q9C0B0 31-174).
T1 sequence: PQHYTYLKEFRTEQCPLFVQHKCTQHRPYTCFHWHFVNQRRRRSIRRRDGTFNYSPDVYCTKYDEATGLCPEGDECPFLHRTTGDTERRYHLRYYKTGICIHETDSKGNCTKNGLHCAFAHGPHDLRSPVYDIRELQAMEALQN
Kind of assay: nsRBNS (natural sequence RNA bind-n-seq); RBNS binding buffer (assumed for nsRBNS): 25 mM Tris pH 7.5, 150 mM KCl, 3 mM MgCl2, 0.01% Triton X-100, 500 ug/ml BSA, 20 U/ml SUPERase-In, 4 C; UNK is unkempt and MSI1 is Musashi-1; names of the RNAs are library labels; protein concentration not given here; high values mean tight binding.
The molecule B1 showed a binding signal of 1.91 enrichment R. In the case of B2, the binding signal turned out to be 0.893 enrichment R.

Consider B3, for which the binding signal was 0.847 enrichment R.

Regarding B4, the binding signal was 1.12 enrichment R. For the molecule B5, the binding signal is 0.853 enrichment R. Next, B6: 1.01 enrichment R; B7: 1.03 enrichment R.

Molecule B8 had a binding signal of 0.57 enrichment R. Molecule B9 gave a binding signal of 0.879 enrichment R.

Regarding B10, the binding signal stood at 0.779 enrichment R. Then B11, with 0.805 enrichment R; and B12, with 1.67 enrichment R; and B13, with 1.55 enrichment R. With B14, the binding signal was determined as 0.418 enrichment R. Turning to B15, the binding signal is 0.737 enrichment R. Consider B16, for which the binding signal worked out at 0.523 enrichment R. B17 yielded a binding signal of 0.697 enrichment R. Next, B18: 1.07 enrichment R; B19: 2.3 enrichment R. Then B20, with 0.862 enrichment R; and B21, with 0.941 enrichment R.

Take B22: the binding signal is 1.11 enrichment R.
